Hit rate of the full screen: of about 200,000 compounds, about 560 (0.28%) were called active. What follows is part of a selection rich in actives, with near analogues and random picks from the rest. Where a call stands in place of a potency, no number is given. A number with no mark means an inactive call. Calls follow the shape of the dose curve; as a rule, active = well fitted inhibition curve with a large enough effect; inconclusive = small, poorly fitted or top-dose-only effect; inactive = flat fitted curve, though single readings scatter.
target: Luciferin 4-monooxygenase (Photuris pensylvanica) (UniProt Q27757); experiment: Counterscreen for Luciferase (Kinase-Glo TM) Inhibition; conditions: ATP luminescence, 8 min; series mostly up to 38.3 µM; also: nearly all actives have a fitted effect of over 60% in size
Experimental: NCGC Assay Overview: NIH Molecular Libraries Screening Centers Network [MLSCN] NIH Chemical Genomics Center [NCGC] MLSCN Grant: None Luciferase (Kinase-Glo, Promega Corporation) was assayed for its ability to generate light using ATP and luciferin as substrates. The ATP concentration in the assay (10 uM) was within the linear range of enzyme activity for the assay conditions used.
NCGC Assay Protocol Summary: Four uL of substrate mix (final concentration, 50 mM imidazole pH 7.2, 50 mM KCl, 7 mM MgCl2, 10 uM ATP, 0.01% Tween 20, 0.05% BSA) was dispensed into white 1536 well plates. Twenty-three nL of compound was delivered by a pin tool and 2 uL of luciferase detection mix (Kinase-Glo, Promega)) was added. Following 8-minute incubation at ambient temperature, luminescence was measured by a ViewLux (Perkin Elmer) at 5 seconds exposure/plate.
Potency is read from the fitted curve at half-maximal effect.

Compound	activity change, negative = inhibition	Potency
COc1ccc(C(=O)Nc2ccccc2C(=O)N/N=C/c2ccccc2OC)cc1	–	6.31 µM (active)
CCCCC/C=C\CC1OC1CCCCCCCC(=O)O (stereo unspecified)	inactive	–
C=C1c2cccc(OC)c2O[C@H](C(=O)OCC)[C@@H]1CCCCCC	inactive	–
COc1ccc2nc(Nc3nc(-c4cc5ccccc5oc4=O)cs3)sc2c1	inactive	–
C=CCN1C=C2C(=O)C(C)(OC(=O)CCc3ccccc3)C(=O)C=C2C=C1c1ccc(C#N)cc1 (stereo unspecified)	-4.17% [at 7.66 µM]	–
COC(=O)C1=C(C(=O)OC)[C@@H]2N(Cc3ccccc3)c3ccccc3[C@@]23C[C@@H](C(=O)OC)N(S(=O)(=O)c2ccc(C(F)(F)F)cc2)C3=N1	-5.51% [at 7.66 µM]	–
C=CC1(C)CC(=O)C2(O)C(C)(O1)C(OC(C)=O)C(O)C1C(C)(C)CCC(O)C12C (stereo unspecified)	inactive	–
CCCCC1=CC2=CC(=O)C(C)(OC(=O)CC)C(=O)C2=CN1CCCOC(C)C (stereo unspecified)	-3.21% [at 7.66 µM]	–
COc1cc(NC(=O)c2ccc3c(c2)OCO3)ccc1NC(=O)c1cccs1	inactive	–
COc1cc(/C=C/CO)cc(OC)c1O[C@@H]1O[C@H](CO)[C@@H](O)[C@H](O)[C@H]1O	inactive	–
N/C(=N\OC(=O)c1ccc([N+](=O)[O-])cc1)c1ccccn1	–	8.91 µM (active)
CC(=O)/C(C)=N/O	inactive	–
O=C(Oc1ccc(-c2nc(-c3ccccn3)no2)cc1)c1ccccc1	–	4.47 µM (active)
Cc1ccccc1-c1ccc(C(=O)O)s1	3.14% [at 39.9 µM]	–
CCCCC/C=C\C/C=C\CCCCCCCCCC(N)=O	inactive	–
CC(=C/c1ccccc1)/C=N/NC(=O)c1cc(C)oc1C	inactive	–
COc1cccc(OC)c1C(=O)Nc1ccc(N2CCCCC2)cc1	inactive	–
COc1ccccc1C(=O)Nc1ccc(NC(=O)c2ccco2)c(C)c1	–	10 µM (active)
CCOC(=O)C1C/C(=C\C(C)=O)c2cccc(C(F)(F)F)c2O1 (stereo unspecified)	inactive	–
CCCCC/C=C\C/C=C\C/C=C\CCCCC(=O)NCC(=O)O	inactive	–
COC(=O)N1C(/C=C/C=C/c2ccc(OC)cc2)=Cc2ccccc2C1CC(C)=O (stereo unspecified)	-3.85% [at 7.66 µM]	–
CCN1C(=O)N[C@@H](CCc2ccccc2)C(C(=O)OC)=C1C	0.314% [at 7.66 µM]	–
Cc1cn(C2OC[C@@H](O)[C@@H]2CO)c(=O)[nH]c1=O (stereo partly specified)	inactive	–

Compound	activity change, negative = inhibition	Potency
CCOc1cc(NC(=O)c2ccccn2)c(OCC)cc1NC(=O)c1ccc(OC)cc1	inactive	–
CCCCCCCC/C=C\CCCCCCCC(=O)OC[C@H](CO)OC(C)=O	inactive	–
Cc1ccc(-c2cccc([C@H]3[C@@H]4C=CC[C@@H](C)[C@@H]4C(=O)N3Cc3ccccc3)c2)cc1	2.21% [at 39.9 µM]	–
CCCCCCCC1=Cc2ccc(F)cc2C(C(C(=O)OC)C(=O)OC)N1C(=O)OC (stereo unspecified)	inactive	–
COc1ccc2nc(Nc3nc4cc5c(cc4s3)OCCO5)sc2c1	inactive	–
C=CCC1CCC(=O)N2CCCC12 (stereo unspecified)	1.99% [at 39.9 µM]	–
O=C(O)C1CCCN(CCC=C(c2ccccc2)c2ccccc2)C1 (stereo unspecified)	inactive	–
c1ccc(-c2noc(-c3cccs3)n2)nc1	–	12.6 µM (active)
COc1ccc(-c2csc(Nc3ccccn3)n2)cc1	inactive	–
COc1ccc(-c2noc(-c3ccc(C)cc3)n2)cc1	inactive	–
CCCCC[C@H](O)/C=C/[C@@H]1[C@@H](CC(=O)CCC(=O)O)[C@@H](O)C[C@H]1O	inactive	–
COc1cccc(/C=N/Nc2cc(C)nc(-c3ccccc3O)n2)c1O	inactive	–
COc1ccc(-c2nc(-c3ccccc3)oc2Nc2ccc3ccccc3c2)cc1	inactive	–
COc1ccccc1CNC(=O)c1ccc(SC)cc1OC	inactive	–
COC(=O)C(C(=O)OC)C1c2ccccc2C=C(C2CC2)N1C(=O)OC (stereo unspecified)	inactive	–
CCN1C(=O)N[C@@H](c2ccccc2)C(C(=O)OC)=C1C	-0.704% [at 7.66 µM]	–
O=c1c2ccccc2nc2n1C1(CCCCC1)Cc1ccccc1-2	inactive	–
O=C(O)CCC(=O)O	inactive	–
C=CCOC(=O)NC(c1ccc(F)c(F)c1)C(C(=O)COC)C(=O)OC (stereo unspecified)	inactive	–
Cc1occc1C(=O)Nc1cccc(Cn2cccn2)c1	inactive	–
COc1ccc2c(c1)O[C@@H](c1ccc3c(c1)OCO3)[C@H](OC(=O)NCCc1ccc(OC)c(OC)c1)C2=O	inactive	–
O=C1OCCN1C(=O)[C@H]1[C@H](c2ccc(Cl)cc2)C(c2cccc(Cl)c2)=NN1c1ccc(Br)cc1	inactive	–
C#CCCOC(=O)N1C2=NC(C(=O)OC)=C(C(=O)OC)[C@@H]3N(C)c4ccc(OC)cc4[C@]23C[C@H]1C(=O)OC	-8.5% [at 7.66 µM]	–

Compound	activity change, negative = inhibition	Potency
COC(=O)C(C(=O)OC)[C@@H](NC=O)c1ccccc1	inactive	–
CCOC(=O)C1=C(C)c2ccccc2OC1C(=O)OCC (stereo unspecified)	inactive	–
COc1cccc(/C=N/NC(=O)c2[nH]nc3c2CCc2ccccc2-3)c1O	inactive	–
CC1(C)O[C@@H]2C[C@@H]3[C@H]4C[C@@H](F)C5=CC(=O)C=C[C@]5(C)[C@@]4(F)[C@@H](O)C[C@]3(C)[C@]2(C(=O)CO)O1	inactive	–
CC/C=C\C/C=C\C/C=C\C/C=C\C/C=C\C/C=C\CCC(=O)NCCc1ccc(O)c(O)c1	inactive	–
OCCNc1nc2ccccc2[nH]1	inactive	–
COCOc1cc(OC)ccc1C(=O)/C=C/c1ccc([N+](=O)[O-])cc1	inactive	–
COCCn1c(C)cc(C2=NNC(=Nc3ccc(F)cc3)SC2)c1C	inactive	–
Cc1cccc([C@H]2[C@@H]3C=CC[C@@H](C)[C@@H]3C(=O)N2Cc2ccccc2)c1	-0.116% [at 39.9 µM]	–
O=c1oc2ccccc2cc1-c1csc(Nc2ccc(O)cc2)n1	inactive	–
Cc1ccc(-c2nc3ccccc3[nH]2)cc1NC(=O)c1sc2ccccc2c1Cl	inactive	–
COc1cc(SC)ccc1C(=O)Nc1nc(C)cs1	–	11.2 µM (active)
COC1(C2=NCCN2)COc2ccccc2O1 (stereo unspecified)	inactive	–
COc1cccc(-c2cc(=O)c3cc(NC(=O)c4ccc(C)cc4)ccc3[nH]2)c1	inactive	–
COC(=O)CC1c2ccccc2C(Cc2ccc(OC)cc2)=C(C)N1C(=O)OC (stereo unspecified)	-5.96% [at 7.66 µM]	–
CC1(OC(=O)CCc2ccccc2)C(=O)C=C2C=C(c3ccc(C#N)cc3)N(CCc3ccccn3)C=C2C1=O (stereo unspecified)	-6.83% [at 7.66 µM]	–
Cc1cc2oc(=O)cc(-c3ccccc3)c2c(C)c1/C=C/c1ccc(F)cc1	inactive	–
CC(C)(C)OC(=O)NCCCC1=CC2=CC(=O)C(C)(OC(=O)c3ccco3)C(=O)C2=CO1 (stereo unspecified)	inactive	–
COc1ccc(C(=O)Nc2ccccc2C(=O)N/N=C/c2ccc(O)c(OC)c2)cc1	–	1 µM (active)
C=CCSc1nc2ccccc2[nH]1	inactive	–
CC1=C(C/C=C(\C)CCCC(C)CCCC(C)CCCC(C)C)C(=O)c2ccccc2C1=O (stereo unspecified)	inactive	–
COc1ccc(-c2c(C)cc3oc(=O)cc(-c4ccccc4)c3c2C)cc1C=O	inactive	–
C/C=C(\C)C(=O)OC1C(OC(=O)C2(C)OC2C)c2cc3ccc(=O)oc3cc2OC1(C)C (stereo unspecified)	inactive	–

Compound	activity change, negative = inhibition	Potency
COc1ccc(Br)cc1C(=O)NC(=S)Nc1cc(-c2nc3ccccc3[nH]2)ccc1C	inactive	–
CCOC(=O)C1=C(C(=O)OCC)C(C(=O)OCC)N(S(=O)(=O)C(F)(F)F)c2ccccc21 (stereo unspecified)	inactive	–
Cc1ccc(-c2cn3cc(C)ccc3n2)cc1	–	11.2 µM (active)
COc1ccccc1C(=O)NNC(=O)c1ccc(NC(=O)c2ccccc2)cc1	inactive	–
CC(C)(Oc1ccc(C2CC2(Cl)Cl)cc1)C(=O)O (stereo unspecified)	inactive	–
Cc1cc(C(=O)N/N=C/c2ccc(N3CCOCC3)cc2)c(C)o1	–	11.2 µM (active)
O=C(OCc1ccc([N+](=O)[O-])cc1)c1ccccn1	inactive	–
C[C@@H]1C(c2ccc(F)cc2)=NN(c2ccc(Br)cc2)[C@H]1C(=O)N1CCOC1=O	inactive	–
COc1cc(OC)c2c(c1)OC(=O)CC2c1cc(OC)c(OC)c(OC)c1 (stereo unspecified)	inactive	–
COc1ccc(-c2nc3c(c4c2C[C@H](c2ccccc2)OC4)CN(C(=O)c2ccco2)CC3)c(C)c1	-7.1% [at 7.66 µM]	–
COC/C=C/C1=CC2=CC(=O)C(C)(OC(=O)CCC(=O)OC)C(=O)C2=CO1 (stereo unspecified)	inactive	–
C[C@H]1Cc2c(COc3ccccc3)nc3c(c2CO1)CN(C(=O)NCc1ccco1)CC3	-0.257% [at 7.66 µM]	–
Cc1nonc1C(=O)N/N=C/c1ccc(O)cc1	–	5.01 µM (active)
Cc1nn2c3ccccc3nc2n(C)c1=O	inactive	–
CCOC(=O)C1=C(C)c2ccccc2OC1(C)C(=O)OCC (stereo unspecified)	inactive	–
COC(=O)CCCC1=CC2=CC(=O)C(C)(OC(=O)c3cccs3)C(=O)C2=CN1c1ccc(CO)cc1 (stereo unspecified)	-0.663% [at 7.66 µM]	–
C=CC(C1=CC(=O)C=CC1=O)c1ccc(O)cc1 (stereo unspecified)	inactive	–
COc1ccc(C(=O)NC(=S)Nc2ccc(N3CCCC3)cc2)cc1OC	inactive	–
O=C1OCCN1C(=O)[C@H]1[C@H](c2ccc(F)cc2)C(c2ccccc2)=NN1c1ccc(Br)cc1	2.64% [at 39.9 µM]	–
Cc1ccnc(NC(=O)c2ccc(NC(=O)c3ccco3)cc2)c1	inactive	–
Cc1csc(-c2nc3ccccc3n2C)n1	–	4.47 µM (active)
Cc1cc2oc(=O)cc(-c3ccccc3)c2c(C)c1-c1ccc(OC(F)(F)F)cc1	inactive	–
